Data on ten molecules can be found in PubChem BioAssay (NCI).

The panel holds about 83,000 compounds, 20% with a hit somewhere; the sample as a whole holds those more often.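 Interpretation: 100, growth as untreated; towards 0, rising growth inhibition; 0, no net growth; 0 to -100, cell death. Compounds scoring below 10 were considered active.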 Values without a mark were called inactive. The source made the active and inactive calls.

Test systems include SK-MEL-2 melanoma; EKVX NSCLC; UO-31 renal; TK-10 renal; ACHN renal; A498 renal; CCRF-CEM leukemia; MOLT-4 leukemia; SR leukemia; RPMI-8226 leukemia; OVCAR-8 ovarian; OVCAR-5 ovarian; OVCAR-4 ovarian; IGROV1 ovarian; OVCAR-3 ovarian; HS 578T breast; NCI/ADR-RES ovarian; SK-OV-3 ovarian; CAKI-1 renal; SN12C renal.
Holding throughout (experiment): NCI-60 one-dose screen, 48 h (100 = growth as untreated, 0 = no growth, -100 = all killed)
Common to all, as to details: 10 µM unless noted

`COc1nc2c(cc1S(=O)(=O)c1ccccc1)CCc1c-2cnn1Cc1ccccc1`: the growth in the assay on SK-MEL-2 melanoma was 74.3%; with EKVX NSCLC, 36.1%; with UO-31 renal, 39.4%; with TK-10 renal, 61%; in the assay with ACHN renal, 71.7%; in the assay on A498 renal it was 17.6%. The growth in the assay with CCRF-CEM leukemia is 68.7%; with MOLT-4 leukemia, 44.9%; in the assay with SR leukemia, 26.2%; with RPMI-8226 leukemia, 32.8%; in the assay on OVCAR-8 ovarian, 54%; in the assay with OVCAR-5 ovarian it was 93.6%. For the same molecule, the growth in the assay on OVCAR-4 ovarian was 35.2%; with IGROV1 ovarian it was 80.5%; in the assay with OVCAR-3 ovarian it was 64.5%; with HS 578T breast, 79.9%; in the assay on NCI/ADR-RES ovarian, 48.2%.
Regarding `O=C1OC2C(I)C3CC2C1C3c1ccccc1` (centres undefined), the growth in the assay with SK-MEL-2 melanoma is 128%; in the assay on EKVX NSCLC, 129%; with UO-31 renal, 95.8%; with TK-10 renal it was 145%; with ACHN renal, 102%; with A498 renal it was 114%. In addition, the growth with CCRF-CEM leukemia was 110%; in the assay with MOLT-4 leukemia, 102%; with SR leukemia it was 86.8%; in the assay with RPMI-8226 leukemia, 106%; in the assay with OVCAR-5 ovarian, 93%; in the assay on OVCAR-4 ovarian it was 96.3%. Moreover, the growth in the assay with SK-OV-3 ovarian was 116%; with IGROV1 ovarian it was 111%; in the assay on OVCAR-3 ovarian, 120%; in the assay with HS 578T breast, 143%; with NCI/ADR-RES ovarian it was 101%.
As to `CCCCN(CC)CCCCCCCCCCN1CCCc2cc(OC)ccc21`, the growth in the assay on SK-MEL-2 melanoma was 92.8%; with EKVX NSCLC it was 34.5%; in the assay with UO-31 renal, 24.4%; in the assay on TK-10 renal, 87.8%; in the assay on ACHN renal, 76.7%; in the assay on CAKI-1 renal, 6.91% (active). The growth was 75.9% with A498 renal; 7.28% (active) in the assay on CCRF-CEM leukemia; -19.6% (active) in the assay on MOLT-4 leukemia; -31.7% (active) in the assay with SR leukemia; -18.4% (active) in the assay on RPMI-8226 leukemia; 87.5% in the assay with OVCAR-8 ovarian. Moreover, the growth in the assay on OVCAR-5 ovarian was 78.8%; in the assay with OVCAR-4 ovarian, 101%; in the assay on SK-OV-3 ovarian, 88.9%; with OVCAR-3 ovarian it was 13.6%.
With `O=C(COCc1c(-c2ccccc2)no[n+]1[O-])Nc1ccc(C(=O)/C=C/c2ccc3c(c2)OCO3)cc1`, the growth was 134% in the assay on SK-MEL-2 melanoma; 108% in the assay on EKVX NSCLC; 102% in the assay on SN12C renal; 87.4% in the assay on UO-31 renal; 94.6% in the assay on ACHN renal; 91.7% with CAKI-1 renal. The growth in the assay on A498 renal is 111%; in the assay on CCRF-CEM leukemia, 82.4%; with MOLT-4 leukemia it was 77.2%; with RPMI-8226 leukemia, 74.2%; in the assay on OVCAR-4 ovarian, 114%; in the assay with SK-OV-3 ovarian it was 112%. Moreover, the growth was 95.2% in the assay with IGROV1 ovarian, 113% in the assay on OVCAR-3 ovarian, 101% with HS 578T breast and 106% in the assay on NCI/ADR-RES ovarian.
For `CC(C)(C)c1nn(-c2ccccc2)c2c1CC1(CN2Cc2ccc3c(c2)OCO3)C(=O)c2ccccc2C1=O`, the growth is 115% in the assay on SK-MEL-2 melanoma; 119% with EKVX NSCLC; 96.5% in the assay with SN12C renal; 104% in the assay on UO-31 renal; 89.9% in the assay on ACHN renal; 98.9% in the assay with CAKI-1 renal. Moreover, the growth in the assay on A498 renal is 106%; in the assay with CCRF-CEM leukemia, 85.2%; with MOLT-4 leukemia it was 80.3%; in the assay on RPMI-8226 leukemia, 85.8%; with OVCAR-8 ovarian, 89.2%; with OVCAR-5 ovarian it was 105%. The growth in the assay with OVCAR-4 ovarian was 123%; with SK-OV-3 ovarian it was 115%; in the assay on IGROV1 ovarian, 96.6%; in the assay with HS 578T breast, 120%; with NCI/ADR-RES ovarian it was 101%.
For the molecule `O=C(O)c1cccnc1Br`, the growth is 99.6% in the assay with SK-MEL-2 melanoma; 107% with EKVX NSCLC; 73.5% in the assay with UO-31 renal; 113% in the assay with TK-10 renal; 99.6% in the assay on ACHN renal; 94.1% with CAKI-1 renal. Moreover, the growth with A498 renal is 104%; in the assay with CCRF-CEM leukemia, 121%; in the assay on MOLT-4 leukemia, 103%; in the assay with SR leukemia it was 89.4%; in the assay with RPMI-8226 leukemia, 112%; with OVCAR-8 ovarian it was 106%. Moreover, the growth in the assay on OVCAR-5 ovarian was 101%; with OVCAR-4 ovarian, 102%; in the assay on SK-OV-3 ovarian, 94.4%; in the assay with IGROV1 ovarian, 98.1%; in the assay with OVCAR-3 ovarian, 104%; in the assay with HS 578T breast, 110%. Further, the growth in the assay with NCI/ADR-RES ovarian was 99.3%.
`C=C(CN1CCN(c2cccc(C(F)(F)F)n2)CC1)c1ccc(C(=O)Nc2ccccc2N)cc1`: the growth was -9.9% (active) in the assay on SK-MEL-2 melanoma; 47.2% in the assay with EKVX NSCLC; 15.5% with SN12C renal; 12% in the assay with UO-31 renal; 41.6% in the assay with TK-10 renal; 14.3% with CAKI-1 renal. The growth is -32.1% (active) in the assay on CCRF-CEM leukemia; -14.5% (active) with MOLT-4 leukemia; -20.9% (active) in the assay on SR leukemia; 4.35% (active) in the assay with RPMI-8226 leukemia; 18.8% in the assay on OVCAR-8 ovarian; 34.8% in the assay with OVCAR-5 ovarian. Also, the growth was 32.9% in the assay with OVCAR-4 ovarian; 21.2% in the assay with SK-OV-3 ovarian; -38.2% (active) with OVCAR-3 ovarian; 41.1% in the assay with HS 578T breast; 1.99% (active) in the assay on NCI/ADR-RES ovarian.
For `CNc1cc2nc3cc(NC)c(C)cc3cc2cc1C`, the growth with EKVX NSCLC is -0.852% (active); in the assay with SN12C renal, 14.2%; in the assay with UO-31 renal it was 34.5%; with TK-10 renal it was 24.5%; in the assay with ACHN renal, 20.6%; in the assay on CAKI-1 renal, 7.63% (active). The growth is 16.5% in the assay with A498 renal; 40.9% in the assay on CCRF-CEM leukemia; 1.13% (active) in the assay with MOLT-4 leukemia; -27.6% (active) in the assay on SR leukemia; 3.16% (active) in the assay with RPMI-8226 leukemia; 2.25% (active) in the assay with OVCAR-8 ovarian. The growth with OVCAR-5 ovarian is 24.5%; in the assay with OVCAR-4 ovarian it was 10.8%; with SK-OV-3 ovarian, 12.7%; with IGROV1 ovarian it was 21.1%; in the assay on OVCAR-3 ovarian it was 3.6% (active); in the assay with HS 578T breast, 13.1%. Besides, the growth in the assay with NCI/ADR-RES ovarian is 40.7%.
Regarding `C=CCSc1nnc(-c2ccc(C(C)(C)C)cc2)n1-c1cccc(C(F)(F)F)c1`, the growth with EKVX NSCLC was 22.2%; in the assay on SN12C renal, 29.4%; with TK-10 renal it was 51.1%; with ACHN renal, 36.3%; in the assay with CAKI-1 renal, 32.3%; with A498 renal, 84.7%. Besides, the growth in the assay with CCRF-CEM leukemia is 24.2%; with MOLT-4 leukemia it was 21.8%; in the assay on RPMI-8226 leukemia, 17.4%; in the assay on OVCAR-8 ovarian it was 32.1%; in the assay on OVCAR-5 ovarian, 77.3%; in the assay with OVCAR-4 ovarian, 44.4%. The growth in the assay on SK-OV-3 ovarian is 61.5%; in the assay on IGROV1 ovarian it was 54.5%; in the assay on OVCAR-3 ovarian, 40.9%; with HS 578T breast, 45.5%; with NCI/ADR-RES ovarian, 22.9%.
`COc1ccccc1/C=C(/C(=O)c1ccccc1)c1ccccc1`: the growth in the assay with EKVX NSCLC is 109%; in the assay with SN12C renal, 102%; with UO-31 renal it was 75.4%; with TK-10 renal, 119%; in the assay with ACHN renal, 99.8%; in the assay with CAKI-1 renal it was 92.8%. Further, the growth in the assay on A498 renal is 111%; in the assay on CCRF-CEM leukemia, 104%; with MOLT-4 leukemia it was 75.1%; in the assay on SR leukemia, 94.7%; with RPMI-8226 leukemia, 96.9%; in the assay with OVCAR-8 ovarian, 87.7%. Also, the growth in the assay on OVCAR-5 ovarian is 128%; in the assay with OVCAR-4 ovarian, 94.2%; in the assay on SK-OV-3 ovarian it was 103%; in the assay on IGROV1 ovarian it was 96.7%; with OVCAR-3 ovarian it was 102%; with HS 578T breast, 100%. In the assay with NCI/ADR-RES ovarian, the growth was 92.1%.
